Several values for one entry are separate records, joined by “and”; a condition that tells them apart may be missing. Identical values can stand only once. Counter-ions that a name gives are not always drawn.
What follows are compounds tested on LASCPC-01 (assay: cell viability relative to DMSO control (fraction); higher = less growth inhibition (more viable cells)). Details: 2 µM; 72 h.
Method: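 High-throughput single-dose screen in the LASCPC-01 NEPC cell line in 384-well plates. Cells were treated with each compound at 2 µM for 72 h, and viability was read by CellTiter-Glo luminescence. Values are normalised to the DMSO control (compound/DMSO) from three replicates; only the 5-HT-related subset of the 7315-compound library is given.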
Compound `COc1cc(N)c(Cl)cc1C(=O)NC1CN2CCC1CC2` (stereo not given) [Zacopride hydrochloride] has a cell viability of 0.366.
For `NCCc1c[nH]c2ccc(O)cc12` [Serotonin HCl], the cell viability was 0.977.
`CNCCc1c[nH]c2ccc(O)cc12` [N-omega-Methyl-5-hydroxytryptamine oxalate salt] was tested, and the cell viability was 1.11.
In the case of `CN1CCN(c2nc3ccccc3nc2Cl)CC1`, the cell viability is reported as 0.966.
Compound `CC(N)Cc1c[nH]c2ccc(OCc3cccs3)cc12` (stereo not given) has a cell viability of 1.18.
Work on `COc1ccc2[nH]cc(CCN)c2c1` [O-Methylserotonin hydrochloride] yielded a cell viability of 0.981.
With `CN1c2ccccc2C(NCCCCCCC(=O)O)c2ccc(Cl)cc2S1(=O)=O` (stereo not given) [Tianeptine sodium] the cell viability was 0.963.
Work on `CN1C[C@H](CNC(=O)OCc2ccccc2)C[C@@H]2c3cccc4c3c(cn4C)C[C@H]21` [Metergoline] yielded a cell viability of 0.997.
For `N#Cc1ccc(N2CCN(C(=O)COc3ccc4[nH]cc(CCN)c4c3)CC2)cc1` [Donitriptan monohydrochloride], the cell viability was 1.08.
For `NCCc1c[nH]c2ccccc12` [Tryptamine hydrochloride], the cell viability was 0.96.
In the case of `C[N+]1(C)C2CCC1CC(OC(=O)c1c[nH]c3ccccc13)C2` (stereo not given) [3-Tropanylindole-3-carboxylate methiodide], the cell viability is reported as 0.906.
For `COc1ccc(C(CN(C)C)C2(O)CCCCC2)cc1` (stereo not given) [Venlafaxine hydrochloride], the cell viability was 1.06.
Compound `CN1C[C@H](C(=O)N[C@]2(C)O[C@@]3(O)[C@@H]4CCCN4C(=O)[C@H](Cc4ccccc4)N3C2=O)C[C@@H]2c3cccc4[nH]cc(c34)C[C@H]21` [Dihydroergotamine methanesulfonate] has a cell viability of 1.18.
In the case of `Clc1ccc(C(OCCN2CCCCC2)c2ccccc2)cc1` (stereo not given) [Cloperastine hydrochloride], the cell viability is reported as 0.924.
In the case of `CCCN(CCC)[C@@H]1CCc2cccc(O)c2C1` [R-(+)-8-Hydroxy-DPAT hydrobromide], the cell viability is reported as 1.03.
Work on `CC(N)Cc1c[nH]c2ccc(O)cc12` (stereo not drawn) [alpha-Methyl-5-hydroxytryptamine maleate] yielded a cell viability of 1.03.
In the case of `Clc1ccc([C@]23CNC[C@H]2C3)cc1Cl` [Amitifadine hydrochloride], the cell viability is reported as 0.896.
Compound `C=C[C@H]1CN2CC[C@@]3(C(=O)Nc4ccccc43)[C@@H]2C[C@@H]1/C(=C\OC)C(=O)OC` [Isocorynoxeine] has a cell viability of 0.677.
`COc1ccc2c(c1OC)CN1CCc3cc4c(cc3C1C2)OCO4` (stereo not given) [Tetrahydroberberine THB] showed a cell viability of 0.961.
For `COc1ccccc1N1CCNCC1` [1-(2-Methoxyphenyl)piperazine hydrochloride], the cell viability was 0.869.
With `CN1CCC[C@@H]1Cc1c[nH]c2ccc(Nc3ncccc3[N+](=O)[O-])cc12` the cell viability was 0.897.
Work on `NCCc1c[nH]c2ccc(O)cc12` [Serotonin hydrochloride] yielded a cell viability of 0.606.
In the case of `COc1ccc(C(CN(C)C)C2(O)CCCCC2)cc1` (stereo not given) [Venlafaxine], the cell viability is reported as 1.04.
Work on `Cc1[nH]c2ccc(O)cc2c1CCN` [2-Methyl-5-hydroxytryptamine maleate] yielded a cell viability of 0.982.
With `CN1CCC(c2c[nH]c3ccc(O)cc23)CC1` the cell viability was 0.966 and 0.511.
With `O=S1(=O)N(CCN2CC=C(c3c[nH]c4cc(F)ccc34)CC2)c2cccc3c2N1CCC3` the cell viability was 0.982.
Compound `COc1cc2c3c(c1OC)-c1ccccc1C[C@H]3N(C)CC2` [Nuciferine] has a cell viability of 0.818.
With `CN1CCN(c2cccc3[nH]c(=O)oc23)CC1` [Pardoprunox hydrochloride] the cell viability was 1.03.
`NCCc1c[nH]c2ccc(C(N)=O)cc12` [5-Carboxamidotryptamine maleate] gave a cell viability of 1.1.
`NCCc1c[nH]c2ccccc12` [Tryptamine] showed a cell viability of 1.08.
Compound `CCCN(CCC)C1CCc2cccc(O)c2C1` (stereo not given) [(?-8-Hydroxy-DPAT hydrobromide] has a cell viability of 1.16.
With `CC[C@@H](CO)NC(=O)[C@@H]1C=C2c3cccc4c3c(cn4C)C[C@H]2N(C)C1` [Methysergide maleate] the cell viability was 1.1.
In the case of `C[C@H](N)CN1CCc2ccc(Br)cc21` [VER-3323 hemifumarate salt], the cell viability is reported as 1.16.
Work on `CC(N)Cc1cccc(C(F)(F)F)c1` (single isomer, unassigned; (+)) [(+)-Norfenfluramine hydrochloride] yielded a cell viability of 1.09.
In the case of `COc1ccc2[nH]cc(C3=CCNCC3)c2c1`, the cell viability is reported as 0.776.
With `O=[N+]([O-])c1ccc2nc(N3CCNCC3)ccc2c1` [Quipazine,6-nitro-,maleate] the cell viability was 1.04.
In the case of `CCCN(CCC)C1CCc2cccc(O)c2C1` (stereo not given), the cell viability is reported as 0.92.
For `O=c1ccc2cc3ccoc3c(O)c2o1` [Xanthotoxol], the cell viability was 1.15.
Work on `C[C@H]1CNCCc2ccc(Cl)cc21` [Lorcaserin HCl] yielded a cell viability of 1.18.
In the case of `CN1C(=O)COc2c(C(=O)NC3CN4CCC3CC4)cc(Cl)cc21` (stereo not given) [Azasetron hydrochloride], the cell viability is reported as 1.44.

Reference: the supplement of paper PMC10042075
